# In the supplement of paper PMC6555819:
# Assays:
# Test in all cases: PBM binding z-score (relative to random genomic background probes); higher = stronger binding; sequences stand for … in GC…GCGATTGACAGCGTAGAATGAAGG
# [1] = tested on: FXR:RXRa (NR concentration 270 nM, RXRa partner concentration 90 nM)
# Method in brief: (§1)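 Probes were double-stranded and carried 34-nt variable regions with direct-repeat seeds, single-nucleotide variants, half-site ablations and random human genomic background sequences, printed on custom Agilent 4×180K protein-binding microarrays. Arrays were incubated 1 h with ligand-free nuclear receptor dimers in PBS pH 7.4, 2% milk, 0.02% Triton X-100, 1 mM DTT, 0.2 mg/mL BSA and 0.4 mg/ml salmon testes DNA. Antibodies against each partner (one per run) detected binding, and scanned fluorescence was regression-normalized. Binding z-scores use the random background probes as reference.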
# [2] = tested on: LXRa:RXRa (NR concentration 270 nM, RXRa partner concentration 90 nM)
# Method in brief: as §1
# [3] = tested on: LXRa homodimer (NR concentration 270 nM)
# Method in brief: as §1
# [4] = tested on: LXRb:RXRa (NR concentration 270 nM, RXRa partner concentration 90 nM)
# Method in brief: as §1
# [5] = tested on: LXRb homodimer (NR concentration 270 nM)
# Method in brief: as §1
# [6] = tested on: PPARa:RXRa (NR concentration 270 nM, RXRa partner concentration 90 nM)
# Method in brief: as §1
# [7] = tested on: PPARg:RXRa (NR concentration 180 nM, RXRa partner concentration 90 nM)
# Method in brief: as §1
# [8] = tested on: PPARg:RXRa 270nM:90nM, anti-RXR (NR concentration 270 nM, RXRa partner concentration 90 nM)
# Method in brief: as §1
# [9] = tested on: PPARg:RXRa 30nM:10nM, anti-RXR (NR concentration 30 nM, RXRa partner concentration 10 nM)
# Method in brief: as §1
# [10] = tested on: PPARg:RXRa 90nM:30nM, anti-RXR (NR concentration 90 nM, RXRa partner concentration 30 nM)
# Method in brief: as §1
# [11] = tested on: PPARg:RXRa DBDmut IVT, anti-RXR (DBD mutation: RXRa K156A/R161A, NR concentration 270 nM, RXRa partner concentration 90 nM)
# Method in brief: as §1
# [12] = tested on: PPARg:RXRa IVT, anti-PPARg (NR concentration 270 nM, RXRa partner concentration 90 nM)
# Method in brief: as §1
# [13] = tested on: PPARg DBDmut:RXRa IVT, anti-PPARg (DBD mutation: PPARg1 K132A/R137A, NR concentration 270 nM, RXRa partner concentration 90 nM)
# Method in brief: as §1
# [14] = tested on: PPARg DBDmut IVT, anti-PPARg (DBD mutation: PPARg1 K132A/R137A, NR concentration 270 nM)
# Method in brief: as §1
# [15] = tested on: PPARg homodimer (NR concentration 180 nM)
# Method in brief: as §1
# [16] = tested on: PXR:RXRa (NR concentration 270 nM, RXRa partner concentration 90 nM)
# Method in brief: as §1
# [17] = tested on: PXR homodimer (NR concentration 270 nM)
# Method in brief: as §1
# [18] = tested on: RARa:RXR (NR concentration 270 nM, RXRa partner concentration 90 nM)
# Method in brief: as §1
# [19] = tested on: RARa homodimer (NR concentration 270 nM)
# Method in brief: as §1
# [20] = tested on: RARb:RXRa (NR concentration 270 nM, RXRa partner concentration 90 nM)
# Method in brief: as §1
Sequence,PBM binding z-score [1],PBM binding z-score [2],PBM binding z-score [3],PBM binding z-score [4],PBM binding z-score [5],PBM binding z-score [6],PBM binding z-score [7],PBM binding z-score [8],PBM binding z-score [9],PBM binding z-score [10],PBM binding z-score [11],PBM binding z-score [12],PBM binding z-score [13],PBM binding z-score [14],PBM binding z-score [15],PBM binding z-score [16],PBM binding z-score [17],PBM binding z-score [18],PBM binding z-score [19],PBM binding z-score [20]
CCTCGGAGGACAACAGGAGGTCAGAGCCGCCAGA,0.835,2.03,1.67,1.17,-0.539,1.92,0.457,0.136,-0.412,-0.258,-0.218,0.369,-1.41,-1.45,1.21,1.72,0.183,1.99,-0.021,2.92
CATACAGGGTCAGCTAGTCCAGAGTAGGGACGGC,4.47,2.76,-0.017,2.18,0.191,4.2,3.22,2.78,0.664,2.06,1.14,2.25,0.656,0.108,1.92,2.36,-0.00687,2.91,0.913,3.94
CGTCCAAGGTCAGAGAGGTTAGTGAATGCCGAGT,5.32,3.46,0.378,2.89,-0.248,4.18,2.47,2.56,0.275,1.48,2.24,2.47,-0.113,-0.422,2.06,3.93,4.8,3.47,0.223,4.7
CCAGACAGGTGAGAAGTTAACTCAGCCTCGATTA,-0.198,-0.285,-0.173,0.0436,-0.306,0.706,0.596,1.25,-0.0978,0.58,0.968,0.347,-0.638,-0.46,0.326,-0.109,0.36,0.0412,0.721,0.4
AGAATGAGGTTATTAAGATCAGGAAATTGCGGTC,1.33,1.7,0.37,1.3,-0.00704,2.59,1.63,1.8,0.356,1.47,2.71,2.49,1.18,0.481,0.657,1.3,0.566,1.3,0.579,1.42
CCTACTTGGCCAAAAAGGTCATTGATGCCGATAA,4.39,4.79,3.93,4.61,1.27,4.7,1.74,3.04,0.755,1.87,1.07,1.98,0.866,0.465,4.5,4.93,2.68,5.78,3.1,3.99
AGTCAAAGATCATCTAGGTAACGTAAGATATGCT,-0.125,0.0142,-0.0346,-0.0476,-0.391,0.828,1.67,1.54,0.643,1.16,0.742,2.23,0.348,0.62,-0.382,-0.211,-0.246,0.277,0.136,0.0858
CAAACTAGGTCACCAAAGGTCAAAGTCGAATGAC,7.53,8.61,8.25,7.82,3.21,6.74,10.1,8.27,6.41,8.55,8.22,9.1,3.38,2.17,3.38,6.88,2.28,7.52,3.8,5.85
TCTCGGAGGACACGAAGTTCAGAGCTTTCCAGAG,0.621,0.0816,-0.00666,0.0852,-0.97,0.472,-0.146,1.2,2.18,1.76,1.43,-0.00253,-0.707,-1.05,-0.195,1.39,2.87,0.555,-0.518,2.36
CCTACTCGGCCACGAAAGGTCATTGATTCAGTGA,3.82,5.15,5.64,4.28,0.938,4.36,1.93,3.43,1.33,2.24,2.57,2.28,-0.0183,-0.203,3.66,5.12,1.83,5.43,1.61,4.03
GGAACGAGGGCAAAGTTGATAGCCTCTGTCGACG,1.19,0.817,-0.461,0.459,-0.828,3.93,6.54,7.37,5.66,7.65,4.2,4.33,-0.184,-0.449,0.223,1.1,-0.21,1.37,-0.637,2.24
GTACCGAGGTGAATAGGTCGTTGATGAGTAGGCG,1.03,0.978,-0.306,0.874,-0.778,2.68,1.86,2.13,0.147,0.886,1.68,2.73,-0.652,-0.0941,1.09,0.905,-0.18,2.02,-0.153,2.03
CAAACTAGGTCACCGGAAGGTCAAAGTCCGCATG,6.27,6.15,5.16,5.46,1.59,6.16,9.5,7.87,5.79,7.49,8.69,8.91,2.7,2.01,6.37,5.88,1.99,6.98,2.38,5.37
ACTATTAGTTGAGGCGAGGGCAACCGATAGGTTG,0.489,0.289,0.0582,0.0711,0.108,0.378,0.389,0.0046,0.138,-0.0218,0.169,0.559,0.713,0.82,0.794,0.918,0.305,0.644,0.393,1.4
CGAACTAGGTCAAGGACAGTGACTCTCCGCACGC,3.47,2.28,0.349,1.58,-0.267,4.79,7.35,6.66,3.92,6.28,8.38,8.3,1.83,0.467,1.66,1.37,-0.264,2.54,0.541,3.95
TCGAGTAGGTTACCAATTGGGCATTCAGCTTTCT,0.0774,0.268,-0.567,0.437,-0.954,0.973,-0.0221,1.3,0.909,1.06,3.77,2.73,-0.446,-0.0338,-0.44,0.0575,-0.745,0.253,-0.895,0.606
CGTCCAAGGTCAATGATAGGTCAGTGAAAGCATT,6.83,6,2.8,4.83,0.895,5.41,3.87,4.8,1.74,3.35,3.37,3.61,0.384,-0.272,6.66,5.17,1.58,6.7,1.7,5.31
TCGAGTAGGTAAGTCGGGGCATTCAGCCAACATA,-0.0236,-0.0704,-0.439,-0.175,-0.922,0.0443,-0.3,0.0863,0.929,0.572,1.34,0.805,-1.3,-0.763,-0.452,-0.238,-0.436,-0.22,-0.413,-0.182
ATCTCTAGGTAAAGATAGTTCAATGAATGCAAAT,0.446,4.83,1.09,1.44,0.777,1.15,1.03,0.735,0.381,0.638,2.11,1.74,1.55,1.22,0.945,1.65,1.02,0.946,1.4,1.07
CCTTACGGGTCGCGAGGTTATAGCACGACGAGCG,2.87,1.99,-0.147,1.82,-0.455,3.61,1.91,2.15,0.056,0.872,0.357,1.14,-0.25,-0.857,1.41,2.63,-0.189,3.62,-0.132,2.23
ATATGTAGGCTACATCCGGGTCATTCAGGCTATG,0.976,1.54,0.0787,1.85,0.425,3.62,3.08,2.77,1.13,1.85,5.71,5.66,1.96,1.11,0.66,2.34,1.04,2.51,0.115,1.27
GGAGCGAGGGCATTCGAGTTGATAGCATGGCGAT,0.608,1.24,-0.883,-0.106,-1.07,0.542,0.179,-0.159,-0.424,-0.195,0.18,0.079,-0.936,-1.62,-0.569,3.55,0.905,1.1,-0.544,1.75
CCTACTGGGCCAAAGGTAATTGATTCCAATGCTC,-0.451,-0.199,-0.379,-0.0867,-0.845,3.66,8.76,7.99,6.87,8.72,5.36,4.68,0.0261,0.0447,0.234,-0.286,-0.264,-0.0121,-0.474,0.179
TTACCCAGGTGAAAGGTCGTTGATGCACGCCTTG,2.92,3.07,0.858,2.75,-0.247,5.24,9.35,8.61,7.49,10.2,3.16,5.28,1.04,0.584,2.1,3.69,0.742,4.9,-0.211,2.46
GCTTGTAGATCAAGTTTAAGAAAGACTAAGCTAA,-0.477,-0.231,-0.318,-0.15,-0.39,0.142,-0.204,-0.0876,-0.116,-0.107,0.956,0.313,0.0425,0.223,-0.136,0.206,0.211,0.203,-0.548,-0.0982
TTACCAAGGTGAAGGTCGTTGAACCCTCTGTAGA,3.72,3.95,1.78,2.99,-0.723,3.27,3.46,4.28,2.15,3.9,1.76,3.38,0.136,0.367,0.968,3.18,0.277,3.4,-0.283,2.4
CAGCCTAGGTCAGGGGCAGTATAGGAGGAACGTT,2.14,1.38,-0.331,1.27,-0.805,2.38,1.3,1.75,0.184,0.954,1.2,1.71,-0.201,-0.982,1.41,0.677,-0.048,1.33,0.0151,3.5
AGTCAAAGTTCAGGAGGAGGTAACGTAAAGCACG,4.22,3.87,1.6,2.24,0.773,3.67,5.03,5.22,2.38,3.98,-0.11,2.24,0.683,1.05,2.81,3.09,1.96,3.17,1.91,4.57
ATCTCTAGGTAACAAGTTCAGTGACAGAGAGGAC,0.767,0.889,0.72,0.57,0.85,1.52,1.61,2.21,0.948,1.88,3.59,3.2,1.48,1.17,1.56,1.61,1.61,1.11,1.47,1.81
